According to PubChem BioAssay (NCI):
The panel holds about 79,000 compounds, 15% with a hit somewhere; the sample as a whole holds those more often. Active and inactive are the calls of the source. Cut-off read from the data, not from the text of the source: active = growth inhibition above about 70%; inactive = the rest.

Legend:
[1] = NCI Yeast Anticancer Drug Screen. Data for the rad52 strain (AID 147);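 note: 0% = growth of vehicle-treated control cultures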; conditions: S. cerevisiae rad52 mutant growth inhibition, hits give high values
How it was run: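 Genetically altered yeast (DNA damage repair defect) treated with compound; inhibition calculated relative to vehicle.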

[2] = NCI Yeast Anticancer Drug Screen. Data for the wt1 strain (AID 149);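 note: 0% = growth of vehicle-treated wt1 cultures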; conditions: S. cerevisiae wt1 strain (SPY 50644) growth inhibition, hits give high values
How it was run: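 Readout: yeast growth inhibition, normalised to vehicle controls, in the wt1 strain exposed to test compounds.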

[3] = NCI Yeast Anticancer Drug Screen. Data for the rad50EPP+ strain (AID 151);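 note: 0% = growth of vehicle-treated control cultures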; conditions: S. cerevisiae rad50 mutant strain, hits give high values
How it was run: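 Strain rad50EPP+; compound exposure; % growth inhibition vs vehicle.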

[4] = NCI Yeast Anticancer Drug Screen. Data for the mgt1 strain (AID 153); conditions: S. cerevisiae mgt1 mutant growth inhibition, hits give high values
How it was run: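 Read-out: yeast growth inhibition vs vehicle control. Strain mgt1, drawn from a panel altered in DNA damage repair or cell cycle control.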

[5] = NCI Yeast Anticancer Drug Screen. Data for the rad50 strain (AID 155);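 note: 0% = growth of vehicle-only cultures of the same strain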; conditions: S. cerevisiae rad50 strain growth inhibition, hits give high values
How it was run: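 Compounds were tested on a yeast strain with an engineered DNA damage repair alteration; the reported value is growth inhibition normalised to vehicle treatment.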

[6] = NCI Yeast Anticancer Drug Screen. Data for the mec2-1 strain (AID 157); conditions: S. cerevisiae mec2-1 strain, hits give high values
How it was run: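 Cells of the genetically defined mec2-1 yeast strain are incubated with test compound. Inhibition of growth is calculated against vehicle-treated controls.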

[7] = NCI Yeast Anticancer Drug Screen. Data for the rad14 strain (AID 159);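 note: 0% = growth of vehicle-treated control cultures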; conditions: S. cerevisiae rad14 strain growth inhibition, hits give high values
How it was run: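 Compound-treated yeast with a defined DNA-repair lesion; growth inhibition normalised to vehicle-treated cultures.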

[8] = NCI Yeast Anticancer Drug Screen. Data for the sgs1 mgt1 strain (AID 161);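 note: 0% = growth of cultures given vehicle only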; conditions: S. cerevisiae sgs1 mgt1 strain, hits give high values
How it was run: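 Inhibition of yeast growth, normalised to vehicle-treated controls, is reported for a strain bearing genetic alterations in DNA damage repair.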

[9] = NCI Yeast Anticancer Drug Screen. Data for the CLN2oe strain (AID 163);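 note: 0% = growth of vehicle-only control cultures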; conditions: S. cerevisiae CLN2oe strain, hits give high values
How it was run: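 Strain altered in cell-cycle control, incubated with compound; growth compared to solvent-treated controls.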

[10] = NCI Yeast Anticancer Drug Screen. Data for the cln2 rad14 strain (AID 165);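 note: 0% = growth equal to vehicle treated cultures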; conditions: S. cerevisiae cln2 rad14 strain, hits give high values
How it was run: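 The screen exposed genetically defined yeast (cln2 rad14) to test compounds and scored growth inhibition relative to vehicle-treated controls.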

[11] = NCI Yeast Anticancer Drug Screen. Data for the bub3 strain (AID 167); conditions: S. cerevisiae bub3 mutant strain, hits give high values
How it was run: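 Growth of a checkpoint-deficient yeast mutant is measured after compound exposure. Values represent inhibition relative to vehicle.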

[12] = NCI Yeast Anticancer Drug Screen. Data for the wt2 strain (AID 169);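 note: 0% = growth of vehicle-treated yeast cultures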; conditions: S. cerevisiae wt2 strain growth inhibition, hits give high values
How it was run: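 Steps: yeast strain treated with compound; growth recorded; inhibition calculated relative to cultures given vehicle alone.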

[13] = NCI Yeast Anticancer Drug Screen. Data for the mlh1 strain (AID 171);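 note: 0% = growth of vehicle-treated control cultures of the same strain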; conditions: S. cerevisiae mlh1 strain growth inhibition, hits give high values
How it was run: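 Yeast screen: mutant strain plus compound, growth scored against vehicle control wells.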

[14] = NCI Yeast Anticancer Drug Screen. Data for the sgs1 strain (AID 173);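 note: 0% = growth of vehicle-only control cultures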; conditions: S. cerevisiae sgs1 mutant, hits give high values
How it was run: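 Inhibition of yeast growth served as the measure. The mutant strain was treated with each compound, and growth was normalised to cultures receiving vehicle alone.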

[15] = NCI Yeast Anticancer Drug Screen. Data for the mlh1 rad18 strain (AID 175); conditions: S. cerevisiae mlh1 rad18 strain growth inhibition, hits give high values
How it was run: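 Compound-treated yeast growth, normalised to vehicle controls. Strain bears defined DNA repair mutations.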

[16] = NCI Yeast Anticancer Drug Screen. Data for the rad18 strain (AID 177); conditions: S. cerevisiae rad18 mutant growth inhibition, hits give high values
How it was run: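 Inhibition values reflect reduced yeast growth compared with vehicle-treated controls, using a strain engineered with a DNA damage repair defect.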

[17] = at 5.0 µM (retest, dose inferred, filed as 0.5)
[18] = at 50.0 µM (retest, dose inferred, filed as 5.0)

Measured: growth inhibition

N/C(=N/N=C/c1cc(Br)cc(Br)c1O)NO
active: [1]; at 33.0 µM 90% | [1]; at 100.0 µM 97% | [2]; at 33.0 µM 90% | [2]; at 100.0 µM 98% | [3]; at 100.0 µM 73% | [4]; at 33.0 µM 95% | [4]; at 100.0 µM 98% | [5]; at 33.0 µM 90% | [5]; [18] 99% | [5]; at 50.0 µM 96.1% | [5]; at 100.0 µM 97% | [6]; at 33.0 µM 87% | [6]; [18] 99% | [6]; at 50.0 µM 85.8% | [6]; at 100.0 µM 96% | [7]; at 11.0 µM 82% | [7]; at 33.0 µM 97% | [7]; at 100.0 µM 98% | [8]; [18] 99% | [8]; at 50.0 µM 97.8% | [9]; at 33.0 µM 95% | [9]; at 100.0 µM 98% | [10]; [18] 99% | [10]; at 50.0 µM 92.3% | [11]; at 33.0 µM 93% | [11]; [18] 99% | [11]; at 50.0 µM 87% | [11]; at 100.0 µM 97% | [12]; at 33.0 µM 94% | [12]; at 100.0 µM 98% | [13]; at 33.0 µM 93% | [13]; at 100.0 µM 97% | [14]; at 33.0 µM 93% | [14]; at 100.0 µM 96% | [15]; [18] 99% | [15]; at 50.0 µM 98.7% | [16]; at 11.0 µM 75% | [16]; at 33.0 µM 94% | [16]; at 100.0 µM 97%
inactive: [1]; at 1.2 µM -37% | [1]; at 3.7 µM -26% | [1]; at 11.0 µM 17% | [2]; at 1.2 µM -94% | [2]; at 3.7 µM -40% | [2]; at 11.0 µM -13% | [3]; at 1.2 µM -27% | [3]; at 3.7 µM -24% | [3]; at 11.0 µM -6% | [3]; at 33.0 µM 28% | [4]; at 1.2 µM -36% | [4]; at 3.7 µM -27% | [4]; at 11.0 µM 66% | [5]; at 1.2 µM -39% | [5]; at 3.7 µM -34% | [5]; [17] -1% | [5]; at 11.0 µM 6% | [6]; at 1.2 µM -89% | [6]; at 3.7 µM -62% | [6]; [17] 13% | [6]; at 11.0 µM -6% | [7]; at 1.2 µM -19% | [7]; at 3.7 µM -1% | [8]; [17] 10% | [9]; at 1.2 µM -6% | [9]; at 3.7 µM -11% | [9]; at 11.0 µM 25% | [10]; [17] 7% | [11]; at 1.2 µM -40% | [11]; at 3.7 µM -60% | [11]; [17] -5% | [11]; at 11.0 µM 44% | [12]; at 1.2 µM -2% | [12]; at 3.7 µM -9% | [12]; at 11.0 µM 35% | [13]; at 1.2 µM -78% | [13]; at 3.7 µM -40% | [13]; at 11.0 µM 58% | [14]; at 1.2 µM -35% | [14]; at 3.7 µM -28% | [14]; at 11.0 µM 59% | [15]; [17] 16% | [16]; at 1.2 µM -30% | [16]; at 3.7 µM -20%

COC1=C(OC)C(=O)C(Sc2ccc3ccccc3c2)=CC1=O
inactive: [1]; at 1.2 µM -19% | [1]; at 3.7 µM -19% | [1]; at 11.0 µM 56% | [2]; at 1.2 µM -73% | [2]; at 3.7 µM -61% | [2]; at 11.0 µM -13% | [3]; at 1.2 µM -29% | [3]; at 3.7 µM -10% | [3]; at 11.0 µM 67% | [4]; at 1.2 µM -46% | [4]; at 3.7 µM -47% | [4]; at 11.0 µM 8% | [5]; at 1.2 µM -15% | [5]; at 3.7 µM 0% | [5]; [17] 17% | [5]; at 11.0 µM 19% | [6]; at 1.2 µM -69% | [6]; at 3.7 µM -40% | [6]; [17] 29% | [6]; at 11.0 µM 19% | [7]; at 1.2 µM -18% | [7]; at 3.7 µM -8% | [7]; at 11.0 µM 64% | [8]; [17] 5% | [9]; at 1.2 µM 5% | [9]; at 3.7 µM 19% | [9]; at 11.0 µM 45% | [10]; [17] 4% | [10]; [18] -12% | [11]; at 1.2 µM -11% | [11]; at 3.7 µM 0% | [11]; [17] 3% | [11]; at 11.0 µM -3% | [12]; at 1.2 µM -35% | [12]; at 3.7 µM -43% | [12]; at 11.0 µM 33% | [13]; at 1.2 µM -39% | [13]; at 3.7 µM -38% | [13]; at 11.0 µM 25% | [14]; at 1.2 µM -25% | [14]; at 3.7 µM -17% | [14]; at 11.0 µM 23% | [15]; [17] 47% | [16]; at 1.2 µM -36% | [16]; at 3.7 µM -25% | [16]; at 11.0 µM 58%
active: [1]; at 33.0 µM 93% | [1]; at 100.0 µM 92% | [2]; at 33.0 µM 94% | [2]; at 100.0 µM 92% | [3]; at 33.0 µM 95% | [3]; at 100.0 µM 97% | [4]; at 33.0 µM 94% | [4]; at 100.0 µM 92% | [5]; at 33.0 µM 92% | [5]; [18] 97% | [5]; at 50.0 µM 89.4% | [5]; at 100.0 µM 83% | [6]; at 33.0 µM 95% | [6]; [18] 98% | [6]; at 50.0 µM 93.3% | [6]; at 100.0 µM 89% | [7]; at 33.0 µM 96% | [7]; at 100.0 µM 93% | [8]; [18] 80% | [8]; at 50.0 µM 91.8% | [9]; at 33.0 µM 85% | [9]; at 100.0 µM 87% | [10]; at 50.0 µM 85.8% | [11]; at 33.0 µM 89% | [11]; [18] 79% | [11]; at 50.0 µM 91.2% | [11]; at 100.0 µM 87% | [12]; at 33.0 µM 96% | [12]; at 100.0 µM 94% | [13]; at 33.0 µM 95% | [13]; at 100.0 µM 95% | [14]; at 33.0 µM 93% | [14]; at 100.0 µM 93% | [15]; [18] 96% | [15]; at 50.0 µM 89.6% | [16]; at 33.0 µM 92% | [16]; at 100.0 µM 87%
